# Source: PubChem BioAssay AID1159580 (chemical genetic matrix, 2015)
# Hit rate of the full screen: of about 5,500 compounds, about 2,000 (36%) were called active. Inconclusive results (about 18%) are left out. Some of the results follow. A number with no mark means an inactive call. No stated cut-off is given here; in the data, active means normalized growth mostly below about 0.91 (no sharp cut-off); inconclusive means no clear call, values can overlap the other calls; inactive means mostly above about 0.92.
# Test: chemical genetic growth profiling, strain panel (AID 1159580);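 further: tested at 20 µM; growth read once vehicle control cultures reached saturation at 30 °C; 1 = growth at the plate median or of vehicle wells; lower values mean less growth of the strain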
# Conditions: S. cerevisiae deletion strains, growth OD
# [1] = locus YDL101C, strain DUN1, hits give low values
# [2] = locus YHR030C, strain SLT2, hits give low values
compound,measurement,setting,value
O=C(NCc1ccc2c(c1)OCO2)c1cc2ccccc2s1,normalized growth,"locus YAR019C, strain CDC15, hits give low values",0.858 (active)
same,normalized growth,"locus YBL105C, strain PKC1, hits give low values",0.867 (active)
same,normalized growth,"locus YBR135W, strain CKS1, hits give low values",0.87 (active)
same,normalized growth,"locus YBR136W, strain MEC1, hits give low values",0.866 (active)
same,normalized growth,"locus YBR160W, strain CDC28, hits give low values",0.873 (active)
same,normalized growth,"locus YDL017W, strain CDC7, hits give low values",0.877 (active)
same,normalized growth,"locus YDL028C, strain MPS1, hits give low values",0.9
same,normalized growth,[1],0.912
same,normalized growth,"locus YDL108W, strain KIN28, hits give low values",0.888 (active)
same,normalized growth,"locus YDL132W, strain cdc53, hits give low values",0.851 (active)
same,normalized growth,"locus YDL214C, strain PRR2, hits give low values",0.58 (active)
same,normalized growth,"locus YDR052C, strain DBF4, hits give low values",0.933
same,normalized growth,"locus YDR054C, strain cdc34, hits give low values",0.648 (active)
same,normalized growth,"locus YDR226W, strain ADK1, hits give low values",0.874 (active)
same,normalized growth,"locus YDR477W, strain SNF1, hits give low values",0.422 (active)
same,normalized growth,"locus YER123W, strain YCK3, hits give low values",0.396 (active)
same,normalized growth,"locus YER133W, strain GLC7, hits give low values",0.298 (active)
same,normalized growth,"locus YFL009W, strain cdc4, hits give low values",0.858 (active)
same,normalized growth,"locus YFL029C, strain CAK1, hits give low values",0.852 (active)
same,normalized growth,"locus YFR003C, strain YPI1, hits give low values",0.872 (active)
same,normalized growth,"locus YFR019W, strain FAB1, hits give low values",0.625 (active)
same,normalized growth,"locus YFR028C, strain CDC14, hits give low values",0.864 (active)
same,normalized growth,"locus YGR040W, strain KSS1, hits give low values",0.459 (active)
same,normalized growth,"locus YGR052W, strain FMP48, hits give low values",0.406 (active)
same,normalized growth,"locus YGR092W, strain DBF2, hits give low values",0.3 (active)
same,normalized growth,[2],0.14 (active)
same,normalized growth,"locus YHR079C, strain IRE1, hits give low values",0.178 (active)
same,normalized growth,"locus YHR082C, strain KSP1, hits give low values",0.571 (active)
same,normalized growth,"locus YHR205W, strain SCH9, hits give low values",0.678
same,normalized growth,"locus YIL147C, strain SLN1, hits give low values",0.871 (active)
same,normalized growth,"locus YJL095W, strain BCK1, hits give low values",0.144 (active)
same,normalized growth,"locus YJL128C, strain PBS2, hits give low values",0.854
same,normalized growth,"locus YJL157C, strain FAR1, hits give low values",0.622 (active)
same,normalized growth,"locus YJR016C, strain ILV3, hits give low values",0.87 (active)
same,normalized growth,"locus YJR066W, strain TOR1 (second series), hits give low values",0.155 (active)
same,normalized growth,"locus YJR066W, strain TOR1, hits give low values",0.432 (active)
same,normalized growth,"locus YKL048C, strain ELM1, hits give low values",0.443 (active)
same,normalized growth,"locus YKL067W, strain YNK1, hits give low values",0.675 (active)
same,normalized growth,"locus YKL101W, strain HSL1, hits give low values",0.573 (active)
same,normalized growth,"locus YKL193C, strain SDS22, hits give low values",0.882 (active)
same,normalized growth,"locus YKL203C, strain TOR2, hits give low values",0.258 (active)
same,normalized growth,"locus YLR113W, strain HOG1, hits give low values",0.626 (active)
same,normalized growth,"locus YLR133W, strain CKI1, hits give low values",0.675 (active)
same,normalized growth,"locus YLR403W, strain SFP1, hits give low values",0.583 (active)
same,normalized growth,"locus YML070W, strain DAK1, hits give low values",0.54 (active)
same,normalized growth,"locus YMR001C, strain CDC5, hits give low values",0.837 (active)
same,normalized growth,"locus YMR205C, strain PFK2 (second series), hits give low values",0.692 (active)
same,normalized growth,"locus YMR277W, strain FCP1, hits give low values",0.829 (active)
same,normalized growth,"locus YNL006W, strain LST8, hits give low values",0.849 (active)
same,normalized growth,"locus YNL020C, strain ARK1, hits give low values",0.663 (active)
same,normalized growth,"locus YNL161W, strain CBK1, hits give low values",0.868 (active)
same,normalized growth,"locus YNL183C, strain NPR1, hits give low values",0.322 (active)
same,normalized growth,"locus YNL207W, strain RIO2, hits give low values",0.822 (active)
same,normalized growth,"locus YNL222W, strain SSU72, hits give low values",0.853 (active)
same,normalized growth,"locus YNL307C, strain MCK1 (second series), hits give low values",0.205 (active)
same,normalized growth,"locus YOL078W, strain AVO1, hits give low values",0.842 (active)
same,normalized growth,"locus YOL136C, strain PFK27, hits give low values",0.429 (active)
same,normalized growth,"locus YOR061W, strain CKA2, hits give low values",0.589 (active)
same,normalized growth,"locus YOR119C, strain RIO1, hits give low values",0.273 (active)
same,normalized growth,"locus YOR231W, strain MKK1, hits give low values",0.369 (active)
same,normalized growth,"locus YOR329C, strain SCD5, hits give low values",0.856 (active)
same,normalized growth,"locus YPL031C, strain PHO85, hits give low values",0.392 (active)
same,normalized growth,"locus YPL153C, strain RAD53, hits give low values",0.224 (active)
same,normalized growth,"locus YPL204W, strain HRR25, hits give low values",0.3 (active)
same,normalized growth,"locus YPL209C, strain IPL1, hits give low values",0.868 (active)
same,normalized growth,"locus YPL256C, strain CLN2, hits give low values",0.558 (active)
same,normalized growth,"locus YPR025C, strain CCL1, hits give low values",0.863 (active)
same,normalized growth,"locus YPR106W, strain ISR1, hits give low values",0.882 (active)
same,normalized growth,"locus YPR111W, strain DBF20, hits give low values",0.868 (active)
same,normalized growth,"strain NNK1, hits give low values",0.835 (active)
same,normalized growth,"strain TSCII, hits give low values",0.799 (active)
O=C(O)C1c2ccccc2C(=O)N(Cc2ccc3c(c2)OCO3)C1c1cccnc1 (centres undefined),normalized growth,"locus YAL013W, strain DEP1, hits give low values",1.02
same,normalized growth,"locus YBR229C, strain ROT2, hits give low values",1.01
same,normalized growth,"locus YCL061C, strain MRC1, hits give low values",0.994
same,normalized growth,[1],1.01
same,normalized growth,"locus YDL134C, strain PPH21, hits give low values",0.993
same,normalized growth,"locus YDR150W, strain NUM1, hits give low values",0.978
same,normalized growth,"locus YEL061C, strain CIN8, hits give low values",1.04
same,normalized growth,"locus YGR078C, strain PAC10, hits give low values",1.04
same,normalized growth,[2],1.05
same,normalized growth,"locus YHR087W, strain rtc3, hits give low values",1.01
same,normalized growth,"locus YJR043C, strain POL32, hits give low values",0.996
same,normalized growth,"locus YJR075W, strain HOC1, hits give low values",1.03
same,normalized growth,"locus YKL190W, strain CNB1, hits give low values",0.989
same,normalized growth,"locus YLR039C, strain RIC1, hits give low values",1.01
same,normalized growth,"locus YLR058C, strain SHM2 (second series), hits give low values",0.997
same,normalized growth,"locus YLR085C, strain ARP6, hits give low values",1.02
same,normalized growth,"locus YLR262C, strain YPT6, hits give low values",0.971
same,normalized growth,"locus YML094W, strain GIM5, hits give low values",1.04
same,normalized growth,"locus YMR219W, strain ESC1, hits give low values",1
same,normalized growth,"locus YMR263W, strain SAP30, hits give low values",1
same,normalized growth,"locus YNL128W, strain TEP1, hits give low values",0.993
same,normalized growth,"locus YNL153C, strain GIM3, hits give low values",1.01
same,normalized growth,"locus YNL298W, strain CLA4 (second series), hits give low values",1.04
same,normalized growth,"locus YNL322C, strain KRE1, hits give low values",1.02
same,normalized growth,"locus YNR030W, strain Alg12, hits give low values",1
same,normalized growth,"locus YPL055C, strain LGE1, hits give low values",1.03
same,normalized growth,"locus YPL241C, strain CIN2, hits give low values",0.971
same,normalized growth,"locus YPR135W, strain CTF4, hits give low values",0.982
